# Rows were chosen to be rich in hits. Some 1.1% of all compounds tested hit in one or more screens of this group.
# MOR-DOR inv ag – mu-delta opioid heterodimer inverse agonism; cell-based MOR-DOR heterodimer luminescence; inhibition, % at 9.3 µM; hit rate 0.21% among 340,000; AID 504357; in the data active means inhibition above about 22%, passing the limit was not always enough;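 further: 0% = cells with DMSO and 100% = wells without cells with DMSO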
# MOR-DOR ag – OPRM1-OPRD1 heterodimerization agonism; hit rate 0.3% among 340,000; activation, % at 9.3 µM; P35372+P41143; cells, luminescence;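 further: 0% = vehicle-treated cells and 100% = reference agonist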
# A1 inh – inhibitors of the anti-apoptotic protein A1, read as caspase activation; MEF A1-2A-BIM cells, Caspase-Glo 3/7 luminescence, 3 h; percent of clofoctol response, vehicle zero; caspase activation, % (concentration not given with the values); hit rate 0.066% among 330,000;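 active means over half of replicate activation scores above 10%, or exactly half above 10 with the replicate mean above 10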
# HTR5A inv ag – counter-screen for OPRM1-OPRD1 inverse agonists: human HTR5A inverse agonism; HTR5A cell line, luminescence; hit rate 0.083% among 340,000; P47898; inhibition, % at 9.3 µM; in the data active means inhibition mostly above about 23%, no sharp cut-off; inactive means mostly below about 18%;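 further: 0% = cells with DMSO and 100% = no-cell wells with DMSO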
# HTR5A ag ctr – counter-screen for OPRM1-OPRD1 agonists: human HTR5A agonism. P47898. activation, % at 9.3 µM. HTR5A agonist assay, luminescence, cell-based. hit rate 0.61% among 340,000. AID 504692; in the data active means activation mostly above about 9.5%, no sharp cut-off; inactive means mostly below about 7.6%;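 further: 0% = cells with vehicle only and 100% = reference agonist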
# OPRM1-D1 ag cf – OPRM1-OPRD1 heterodimer agonism, confirmation | hit rate 45% among 830 | cells, MOR-DOR heterodimerization, luminescence complementation | shares compounds with MOR-DOR ag | activation, % at 9.3 µM;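 further: 0% = vehicle-treated cells and 100% = reference agonist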
# HTR5A ag ctr2 – counter-screen for OPRM1-OPRD1 agonists: human HTR5A agonism; shares compounds with MOR-DOR ag; HTR5A agonist counterscreen, cell luminescence; activation, % at 9.3 µM; hit rate 8% among 830; AID 504905; in the data active means activation above about 17%;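 further: 0% = vehicle-treated cells and 100% = reference agonist response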
# * marks the source's active call; other numbers are inactive results; i = inactive; x = no result given. Unless noted, no stated cut-off is given here; in the data, active means activation above about 18%; inactive means the rest.
SMILES,MOR-DOR inv ag,MOR-DOR ag,A1 inh,HTR5A inv ag,HTR5A ag ctr,OPRM1-D1 ag cf,HTR5A ag ctr2
CN(C)/C=C(/C(=O)c1ccc(Cl)cc1)S(=O)(=O)c1ccc(Cl)cc1,17,-3,0,23,-10,x,x
CCNS(=O)(=O)c1ccc(CCC(=O)NCc2ccncc2)cc1,20,-4,2,4,-1,x,x
C#CCn1cc(/C=N/Nc2nc3ccccc3[nH]2)c2ccccc21,-226,33*,-1,8,-3,1,4
OC(C#Cc1ccccn1)c1cccs1 (centres undefined),24,-4,0,-1,2,x,x
Cn1c(-c2c(N)n(-c3ccccc3)c3nc4ccccc4nc23)nc2ccccc21,-95,19*,0,2,-1,26*,0
CCN1C(=O)CS/C1=N\S(=O)(=O)c1ccc(Cl)cc1,5,-1,1,-1,0,x,x
CSc1ccccc1NC(=O)Nc1ccc(Cl)cc1,-147,26*,-8,-17,9,14,3
N=c1n(Cc2ccccc2)c2ccccc2n1CC(O)COc1ccccc1 (centres undefined),-225,43*,1,7,-2,0,-7
CCOc1ccc(C=NC23CN4CN(CN(C4)C2)C3)cc1,-14,3,0,-26,2,x,x
O=C(C1=C(c2ccccc2)C(=O)c2ccccc2C1=O)c1ccccc1,-132,20*,x,-9,3,6,0
O=C(N1CCN(c2ncccn2)CC1)C12CC3CC(CC(C3)C1)C2,9,-2,1,-16,-2,x,x
Cc1ccc2nc(Cl)c3cc(C(=O)N(CCN(C)C)Cc4ccco4)sc3c2c1,-156,32*,1,3,-1,1,3
Cc1c(C(=O)N(Cc2cccc(Br)c2)C2CCS(=O)(=O)C2)oc2ccc(F)cc12 (centres undefined),-39,8,0,13,5,x,x
COc1ccc(/C=N/Nc2c(Cl)cc(Cl)cc2Cl)cc1CN1CCOCC1,-138,31*,-1,-20,-1,5,4
CC(=O)Nc1ccc(CN2CCCC(CO)(Cc3ccccc3C)C2)cc1 (centres undefined),-225,49*,0,-1,0,13,-1
O=C(CSc1nnc(-c2ccc(Cl)cc2)n1-c1ccc(Cl)cc1)N/N=C/c1ccco1,-33,7,0,-5,1,x,x
CN(C)C(CNC(=O)NC1CCCCC1)c1cccnc1 (centres undefined),i,158*,0,3,1,148*,-2
CCCN1CCC(=NNC(=O)c2ccc(Br)o2)CC1,-3,0,1,-7,3,x,x
Cc1ccc(CN2CCCN(Cc3c(C)cc(C)cc3C)S2(=O)=O)cc1,-13,3,0,-15,4,x,x
Cc1ccc(C)c(N2CCN(C(=O)Nc3ccc4c(c3)N(C)C(=O)CS4)CC2)c1,-20,3,-1,0,0,x,x
O=C(Nc1cccc(C(F)(F)F)c1)Nc1ccc(N2CCCC2)c(S(=O)(=O)Nc2ccccc2Cl)c1,-20,4,-1,1,6,x,x
CCOc1cccc2sc(N(CCCN(C)C)C(=O)c3ccc(S(=O)(=O)N(CC)Cc4ccccc4)cc3)nc12,-14,3,-1,0,6,x,x
O=P(CCCCCCCCCP(=O)(c1ccccc1)c1ccccc1)(c1ccccc1)c1ccccc1,-112,21*,1,-43,6,-1,-5
CSc1ccc(C(=O)NCC(c2ccco2)N(C)C)cc1[N+](=O)[O-] (centres undefined),i,251*,0,-17,6,242*,1
Cc1cc(Cl)ccc1OCC(=O)N[C@@H](Cc1ccccc1)c1nc2ccccc2[nH]1,-128,24*,0,-25,6,44*,2
SMILES,MOR-DOR inv ag,MOR-DOR ag,A1 inh,HTR5A inv ag,HTR5A ag ctr,OPRM1-D1 ag cf,HTR5A ag ctr2
COCCn1c(C)cc(/C=C2\NC(=S)N(C)C2=O)c1C,5,-1,1,2,-1,x,x
COc1ccc(/C=C(/NC(=O)c2ccccc2)c2nc3ccc(Cl)cc3[nH]2)cc1OC,8,-1,0,3,-1,x,x
O=C1CC(c2ccccc2)Cc2nc3ncnn3cc21 (centres undefined),8,-2,0,-10,4,x,x
COc1cc(N=Nc2ccc(C(=O)N(C)C)cc2)c(C)cc1N,11,-2,x,-11,3,x,x
Cc1cc(C)cc(NC(=O)Cn2nnc(C(=O)NCc3ccccc3Cl)c2N)c1,-136,25*,1,-8,10,12,-2
Cc1ccccc1C(=O)N1CCC(C(=O)N(C)CC(=O)Nc2cccc(F)c2)CC1,-2,0,1,2,2,x,x
COc1cc2c(cc1OC)CN(C(=O)Nc1ccccc1)CC2,-302,60*,0,-25,5,2,2
Cc1cc(-c2nn(-c3ccccc3F)cc2CN2CCN(c3ccccn3)CC2)c(C)s1,-135,28*,0,3,-1,3,0
CN(Cc1ccc(Cl)cc1)C(=O)c1cc(S(=O)(=O)N2CCOCC2)ccc1N1CCCC1,10,-2,-1,9,4,x,x
COc1cc(Br)cc(/C=N/NC(=O)Cc2ccc(C(F)(F)F)cc2[N+](=O)[O-])c1O,-96,18*,0,-36,4,42*,2
Cc1ccc(N(C(=O)C(F)(F)F)C(C(=O)NC2CCCCC2)c2cccs2)cc1 (centres undefined),-105,18*,0,-10,12,-1,-1
CSCCC(NS(=O)(=O)c1ccc(C)cc1)C(=O)N1CCN(C(c2ccccc2)c2ccccc2)CC1 (centres undefined),-278,57*,0,-8,-1,4,8
CN(C)C(CNC(=O)/C=C/c1cccc(Cl)c1)c1ccccc1 (centres undefined),i,275*,0,9,-3,10,6
CCN(c1nc(N)c(C(=O)N=C(N)N)nc1Cl)C(C)C,-282,51*,0,-11,2,95*,-3
CN(C)C(CNC(=S)Nc1ccccc1)c1cccnc1 (centres undefined),i,108*,0,-28,8,103*,1
Nc1ccc2c(c1Cl)C(=O)c1ccc(N)c(Cl)c1C2=O,16,-3,x,14,-4,x,x
O=c1ncc(F)c[nH]1,x,x,0,x,x,x,x
